An excerpt weighted towards active compounds, which were near 0.13% of everything screened.
aGal spleen mod: qHTS Assay for Inhibitors and Activators of Human alpha-Galactosidase From Spleen Homogenate; human spleen homogenate, 4MU-alpha-Gal fluorescence, 40 min; AID 2107, 2009; 240,000 compounds, 0.008% hits; Alpha-galactosidase A (Homo sapiens), P06280; Potency, µM (titrated, usually from 80 µM), for inactives: at the top dose activity change, negative = inhibition, hits mostly inhibitors;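 further: potency means the concentration at half of the fitted maximal effect; 0% = enzyme with vehicle and -100% = no enzyme basal signal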
Target sequence (P06280 32-429 limits assumed): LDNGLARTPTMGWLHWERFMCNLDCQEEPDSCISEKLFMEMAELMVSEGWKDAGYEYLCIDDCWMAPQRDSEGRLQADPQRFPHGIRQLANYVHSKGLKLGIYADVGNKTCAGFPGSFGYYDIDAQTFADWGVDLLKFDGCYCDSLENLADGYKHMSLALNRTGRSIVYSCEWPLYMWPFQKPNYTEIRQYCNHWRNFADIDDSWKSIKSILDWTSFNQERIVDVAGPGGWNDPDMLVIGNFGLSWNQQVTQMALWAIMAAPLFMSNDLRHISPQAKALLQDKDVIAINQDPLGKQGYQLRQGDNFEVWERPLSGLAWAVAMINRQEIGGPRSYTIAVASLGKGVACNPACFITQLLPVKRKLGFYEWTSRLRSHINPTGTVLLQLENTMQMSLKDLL
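Human spleen homogenate (1 ug) as enzyme source, 4-methylumbelliferyl-alpha-D-galactopyranoside 1 mM final, citrate/phosphate pH 5.0 with 0.01% Tween-20. Compounds 40 min at 37C, NaOH/glycine stop; fluorescence Ex 365/Em 440, Hill-fit AC50.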
GLA inh pH 4.5: qHTS Assay for Inhibitors of Human alpha-Galactosidase at pH 4.5; Alpha-galactosidase A (Homo sapiens), P06280; purified enzyme, 4-MU-alpha-Gal fluorescence, pH 4.5; activity change, negative = inhibition, % at 105 µM; 230,000 tested, under 10 active; AID 1467, 2008;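 further: 0% = full activity with enzyme and -100% = basal without enzyme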
IL2 activator: qHTS of IL-2 Activators | IL-2 activation reporter assay, cell-based qHTS; stimulated with anti-CD3/CD4/CD28 beads; in transgenic mouse T cells | activation, % (series mostly up to about 46 µM) | 360,000 compounds, 0.065% hits; in the data active means activation above about 50%; inconclusive means mostly about 30% to 49%; further: 0% is about no effect
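Readout is EGFP and DsRed signal by fluorescent plate cytometry after 18 h at 37 degrees C. Transgenic mouse T cells (750/well) received compound for 60 min before bead stimulation (anti-CD3, anti-CD4, anti-CD28); memory T cells served as non-tolerant control.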
a7 integrin act: qHTS for Activators of Integrin-Mediated Alleviation for Muscular Dystrophy; Potency, µM (doses to about 38.3 µM), for inactives: top-dose activation, most hits filed as activators; alpha7betagal myoblasts, beta-gal FDG fluorescence, 48 h; 350,000 compounds, 0.064% hits;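 further: potency means the concentration at half of the fitted maximal effect; 100% = response of the positive control SU9516; nearly all actives have a fitted effect of over 60% in size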
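Alpha7betagal+/- myoblasts (passage 13) were plated 16-24 hr, then exposed to compounds (1:260 dilution of DMSO stock) for 48 hours at 37C. After MPER lysis, β-galactosidase reporter activity was read as FDG fluorescence (ex 480/em 540) after 30 minutes.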
* = called active by the depositor; ? = inconclusive; / = not tested or not shown; [ ] = another dose, or the depositor's remark. Unless noted, the call rests on the fitted dose curve; in most records, active means well fitted curve in the direction sought with a large enough effect; inconclusive means small, poorly fitted or top-dose-only effect, or another doubt; inactive means no such curve, though single readings can be large; an effect the other way counts as inactive or inconclusive.

SMILES	aGal spleen mod	GLA inh pH 4.5	IL2 activator	a7 integrin act
CC1CCCCC12NC(=O)N(CC(=O)OCc1cccc(F)c1)C2=O (centres undefined)	/	/	0	10µM*
CCOc1ccc(/C=C/C(=O)Nc2ccc(OC)cc2[N+](=O)[O-])cc1	-6%	3	114*	19%
COc1cc2c3nnc(-c4ccc(F)cc4)c-3cn(Cc3cccc(F)c3)c2cc1OC	2%	-4	76*	0%
COc1cccc2c1OC(=O)CC2c1ccccc1C (centres undefined)	-5%[119 µM]	-3	/	/
CC1CCCCN1c1ncnc(N)c1[N+](=O)[O-] (centres undefined)	7%	-2	0	4.5µM*
O=C(CN1CCOCC1)NCc1cc([N+](=O)[O-])ccc1O	/	/	0	13µM*
C/C(CC(=O)Nc1c(Cl)cccc1C(F)(F)F)=N\NC(=O)c1cnccn1	/	/	-1	26%
CCOC(=O)C1=C(CC)Nc2ccccc2N=C1NC(=O)c1ccc(OC)c(S(=O)(=O)N2CCCCC2C)c1 (centres undefined)	-13%	-7	0	14µM*
Cc1ccc(F)c(C2C3C=CCC(c4ccccc4)C3C(=O)N2Cc2ccccc2)c1 (centres undefined)	-2%	/	/	/
CCOC(=O)c1ccc(-c2ccc(/C=C(\C#N)C(=O)NCc3cccs3)o2)cc1	-2%	5	61*	?
CCOc1ccc(N2C(=O)S/C(=C\c3cccn3C)C2=O)cc1	-10%	-2	1	-37%
O=C(Nc1ccc(Oc2cccnc2)cc1)c1ccccc1Cl	-2%	-1	-2	10µM*
O=C(CCN1C(=O)/C(=C/C=C/c2ccccc2)SC1=S)Nc1cccnc1	2%	-4	69*	-35%
O=C(CCNS(=O)(=O)c1ccc(Br)cc1)NCC(c1cccs1)N1CCOCC1 (centres undefined)	/	/	-4	14%
O=C(CN1C(=O)c2ccccc2S1(=O)=O)Nc1ccc([N+](=O)[O-])cc1	/	/	-2	12%
CC(C(=O)Nc1ccc(C#N)cc1)N(C)CC(=O)Nc1cccc(F)c1 (centres undefined)	-24%	7	1	4µM*
COc1ccc(/C=C2\SC(=S)N(CCCCCC(=O)Nc3cc(C)on3)C2=O)cc1OC	/	/	80*	3%
Cc1cc(N2CCOCC2)nc2ccc(NC(=S)NCc3ccc4c(c3)OCO4)cc12	13%	3	-2	10µM*
O=[N+]([O-])c1cccc(Cl)c1	10%	/	/	/
Cc1nc2c([nH]1)C1(CCN(Cc3ccccc3)CC1)C(C#N)=C(N)O2	8%	0	0	13µM*
CN(C)/C=N/c1nccc(-c2cccs2)n1	1%	-7	-1	8.9µM*
Cc1c(Cc2ccccc2)c(=O)n2c([nH]c3ccccc32)c1C#N	?	?	-2	-8%
CC(C)=CC[C@@H](O)C1=CC(=O)c2c(O)ccc(O)c2C1=O	-2%	/	/	/
CS[C@@H]1SC[C@H]2C(=O)N(C)C(C(C)C)C(=O)OC[C@@H](NC(=O)c3cnc4ccccc4n3)C(=O)N[C@@H](C)C(=O)N(C)[C@H]1C(=O)N(C)C(C(C)C)C(=O)OC[C@@H](NC(=O)c1cnc3ccccc3n1)C(=O)N[C@@H](C)C(=O)N2C (some centres undefined)	1%	/	/	/
COc1ccc2oc(CS(=O)c3ccccc3)c(C(=O)O)c2c1 (centres undefined)	/	/	1	13µM*
SMILES	aGal spleen mod	GLA inh pH 4.5	IL2 activator	a7 integrin act
O=C(Nc1ccc(Oc2cccnc2)cc1)c1ccccc1F	-2%	-19	0	15%
CN(C#N)c1nccc(-c2cccs2)n1	3%	-4	2	11µM*
CNC(=O)c1c(NC(=O)c2ccc(S(=O)(=O)N(C)c3ccccc3)cc2)sc2c1CCN(C(C)C)C2	/	/	62*	-15%
Cn1cccc1/C=C1\SC(=O)N(c2ccc(O)cc2)C1=O	4%	-4	51*	13%
Cc1cc(NC(=O)CCC(=O)N(Cc2cccnc2)C(C(=O)NC(C)(C)C)c2ccccc2Cl)no1 (centres undefined)	/	/	-3	4µM*
CCc1ccc(NC(=O)C2CCN(S(C)(=O)=O)CC2)cc1	6%	-6	56*	-2%
CCOC(=O)C1OC1C(=O)N[C@@H](CC(C)C)C(=O)NCCC(C)C (some centres undefined)	2%	/	/	/
O=c1oc2c(-c3cccc(F)c3)cc(O)cc2s1	-1%	13	-1	4µM*
CC(=O)O[C@@H]1[C@@H](O)CN[C@@H]1Cc1ccccc1	-2%	/	/	/
CC1(C)CC(=O)C2=C(C1)OC(N)=C(C#N)C21CCN(Cc2ccccc2)CC1	6%	5	0	-17%
COc1cc2ncnc(Nc3cccc(Br)c3)c2cc1OC	-4%	-7	/	/
COC(=O)c1c(NC(=O)CC2Nc3ccccc3NC2=O)sc(C)c1C (centres undefined)	0%	3	185*	21%
COc1cc2c3nnc(-c4ccc(F)cc4)c-3cn(Cc3cccc(C)c3)c2cc1OC	5%	-8	218*	22%
O=C(O)CCCNC(=O)CCn1nnc2ccccc2c1=O	-12%	2	0	11µM*
COc1ccc2c(c1)C(=O)[C@@H](OC(=O)N[C@H]1CCCc3ccccc31)[C@H](c1ccc(OC)c(Br)c1)O2	-5%	4	/	/
COC(=O)C[C@H]1c2ccccc2[C@H]2C(=C[C@@H](C)[C@H]3C(=O)N(O)C(=O)[C@H]32)N1C(=O)OC	-8%[17.5 µM]	7	/	/
C=CCN1C(=O)[C@@H]2Cc3c([nH]c4ccccc34)C(c3ccc(O)cc3)N2C1=S (some centres undefined)	/	/	8	-18%
C=CCN1C(=O)[C@@H]2Cc3c([nH]c4ccccc34)C(c3cc(OC)c(OC)c(OC)c3)N2C1=S (some centres undefined)	/	/	105*	-47%
O=C(Nc1cc(Br)ccc1O)C1CC(c2ccccc2Cl)=NO1 (centres undefined)	/	/	0	13µM*
CCOC(=O)c1c(-c2ccccc2)oc2ccc(OC)cc12	0%	7	-4	9%
C=C[C@@]1(C)CC[C@H](O)[C@H]2C(=O)CCC[C@@H]21	-11%	-6	/	/
COc1ccc(-c2cc(C(F)(F)F)c3c(N)c(C(=O)NCCSC)sc3n2)cc1	/	/	119*	-22%
CCOC(=O)N1CCN(C(=O)CCN2C(=O)/C(=C\c3ccc(OC)c(OC)c3)SC2=S)CC1	/	/	93*	-1%
